This is one part of a sample in which hits are shown more often than they occur.
CD40 NFkB inh = CD40 pathway inhibition in BL2 cells | 0.94% of 83,000 active | inhibition, % at 10 µM | BL2 NF-kB luciferase reporter, CD40L-induced, 4 h;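 active = mean inhibition of at least 50% with a set share of replicates also reaching that level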;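 note: 0% = neutral control wells and 100% = IKK inhibitor VII at 50 µM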
* hit, by the source's call; + = active, no number; [ ] = another dose, or the depositor's remark.

SMILES	CD40 NFkB inh
Cc1[nH]c2ccccc2c1CC#N	-1
CCc1nnc(NC(=O)C2CCCN(C(=O)c3ccc(Cl)cc3)C2)s1 (configuration not stated)	-40
Cc1ccccc1S(=O)(=O)N1[C@@H](C#N)[C@H](c2ccc(C#CC3CCCC3)cc2)[C@@H]1CO	-5
CC(=O)N(C)C[C@H]1Oc2ccc(NC(=O)NC(C)C)cc2CC(=O)N(C)C[C@@H]1C	3
COc1ccc([C@H]2C/C=C\C[C@@H](c3cccc(Cl)c3)NC(=O)[C@H](c3ccccc3)CC(=O)N2)c(OC)c1	6[25 µM]
NS(=O)(=O)c1ccc(Sc2nc3ccccc3s2)c([N+](=O)[O-])c1	81*
C[C@H]1CCc2cnnn2COCCNC1=O	-17[25 µM]
CCS(=O)(=O)N1[C@H](CO)[C@H](c2ccc(C#Cc3ccccc3F)cc2)[C@@H]1C#N	-4[25 µM]
CN(C[C@H]1[C@@H](c2ccccc2)[C@@H](CO)N1C(=O)C1CC1)C(=O)c1ccccn1	-2[25 µM]
O=C(Nc1ccccn1)c1ccc(S(=O)(=O)N2CCCC2)cc1	-57
O=C(NC1=NCCS1)c1cc2ccccc2o1	63*
CN1C(=O)c2cc(NC(=O)c3ccc(F)cc3)ccc2OC[C@H]2O[C@H](CC(=O)NCC3CCCCC3)CC[C@@H]21	-2
Cc1oc(-c2nc3ccccc3n2C)cc1C(=O)c1ccccc1	62*
CCCCCCCCCC[n+]1cccc2c3ccccc3ccc21	94*
COc1cccc(-c2ccc([C@H]3[C@@H](CO)N(C(=O)c4ccccn4)[C@H]3C#N)cc2)c1	-10
CN1C(=O)c2cc(NC(=O)C3CCCC3)ccc2OC[C@@H]2O[C@H](CC(=O)NCCc3ccncc3)CC[C@H]21	0
C[C@@H]1CCCCO[C@H](CN(C)Cc2ccc(Cl)c(Cl)c2)[C@@H](C)CN([C@@H](C)CO)C(=O)c2cc(NC(=O)Nc3cccc4ccccc34)ccc2O1	15
COc1cccc(NC(=O)N2CC(=O)N3[C@H](C2)[C@H](c2ccc(C#CCC4CCCC4)cc2)[C@@H]3CO)c1	13[25 µM]
c1ccc(CCNc2nc(-c3ccccn3)nc3ccccc23)cc1	43*
Oc1cc2c(c(Cl)c1O)CCNC[C@@H]2c1ccccc1	-5[25 µM]
COc1ccc(NC(=O)N2C[C@@H]3N[C@H](C2)C3c2ccc(-c3cncnc3)cc2)cc1 (some centres not stated)	19
CC1CCCC=CC2CC(OC(=O)CN(C)C)CC2C(O)C=CC(=O)O1 (configuration not stated)	83*
N#C[C@H]1[C@@H](c2ccccc2)[C@H](CO)N1C(=O)c1cccnc1	2
CC(=O)Nc1nc2nc(-c3ccccc3)cc(-c3ccccc3)n2n1	30*
COc1ccc2c3c(n(C)c2c1)[C@@H](CO)N(C(=O)Nc1ccc(F)cc1)CC31CN(S(=O)(=O)c2cn(C)cn2)C1	8[25 µM]
SMILES	CD40 NFkB inh
CN(C)CC#Cc1ccc([C@@H]2[C@H]3CN(C(=O)Nc4cc(F)ccc4F)CCCCN3[C@H]2CO)cc1	-11[25 µM]
CN1CCN(C(=O)C[C@@H]2C[C@H]3c4cc(NC(=O)C5CCC5)ccc4O[C@H]3[C@@H](CO)O2)CC1	3[25 µM]
COc1ccc(S(=O)(=O)Nc2ccc3c(c2)[C@H]2C[C@H](CC(=O)N(C)C)O[C@H](CO)[C@H]2O3)cc1	3[25 µM]
N#C[C@H]1[C@H](c2ccc(C#Cc3ccccc3F)cc2)[C@H](CO)N1C(=O)C1CCC1	-3
COc1ccc2c3c([nH]c2c1)[C@H](CO)N(C(=O)CN(C)C)CC31CCN(Cc2cncnc2)CC1	-2[25 µM]
CC(=O)NCCc1ccc(O)cc1	3
N#C[C@H]1[C@@H](c2ccccc2-c2cccc(F)c2)[C@@H](CO)N1C(=O)C1CCCCC1	17[25 µM]
CCOC(=O)c1ccc(NS(C)(=O)=O)cc1	-3
C[C@H](CO)N1C[C@H](C)[C@@H](CN(C)CC2CCCCC2)OCc2cn(nn2)CCCC1=O	1[25 µM]
COc1cccc(NC(=O)N(C)C[C@H]2Oc3ncc(/C=C/c4ccccc4)cc3C(=O)N([C@H](C)CO)C[C@H]2C)c1	2[25 µM]
C[C@@H]1CN([C@@H](C)CO)C(=O)c2cccc(NC(=O)Nc3ccc(F)cc3)c2O[C@@H]1CN(C)S(=O)(=O)c1ccc(Cl)cc1	10[25 µM]
C[C@H]1CN([C@@H](C)CO)C(=O)c2ccccc2-c2ccccc2CO[C@@H]1CN(C)C(=O)Nc1ccnc(N2CCOCC2)c1	-24[25 µM]
Cc1noc(C)c1S(=O)(=O)Nc1ccc2c(c1)CC(=O)N([C@@H](C)CO)C[C@@H](C)[C@@H](CN(C)Cc1ccccc1)O2	8
O=C(c1cccc(F)c1)N1CC2(C1)[C@H](c1ccccc1)[C@@H](CO)N2C(=O)C1CCCCC1	16[25 µM]
C[C@H](CO)N1C[C@H](C)[C@H](CN(C)Cc2ccc(F)cc2)OCc2ccccc2-c2c(n(C)c3ccccc23)C1=O	0
COc1ccc(C#Cc2cnc3c(c2)C(=O)N([C@H](C)CO)C[C@H](C)[C@H](CN(C)Cc2cccc(C)c2)O3)cc1OC	-2[25 µM]
CCc1cc2c(=O)c(-c3ccc4c(c3)OCCO4)coc2c(CN2CCCCC2C)c1O (configuration not stated)	32*
CC(=NNC(=S)N1CCN(C2CCCCCC2)CC1)c1ccccn1	51*
CCS(=O)(=O)Nc1ccc(NC(C)=O)cc1	-9
CC(C)c1ccc(NC(=O)Nc2nc(C(N)COCc3ccccc3)cs2)cc1 (configuration not stated)	57*
O=C1CC(c2ccc3c(c2)OCO3)Sc2nc3ccccc3n21 (configuration not stated)	60*
O=C(OCC(=O)N1CCN(c2ccccc2)CC1)c1cccs1	-44
Cn1cc(/C=N/Nc2ccccc2)c2ccccc21	-3
COc1ccc(NC(=O)N(C)C[C@H]2OCCCC[C@H](C)Oc3ccc(NC(=O)Nc4ccccc4)cc3C(=O)N([C@H](C)CO)C[C@@H]2C)cc1	4
CCC1(c2ncc[nH]2)Cc2ccccc2O1 (configuration not stated)	-4[25 µM]
SMILES	CD40 NFkB inh
CNC(=O)Nc1ccc(S(N)(=O)=O)cc1	10
CCCNC(=O)N[C@@H]1C=C[C@H](CC(=O)N2CCN(C)CC2)O[C@H]1CO	5[25 µM]
COCC(=O)NC[C@@H]1N[C@@H](CO)[C@H]1c1ccc(-c2ccccc2F)cc1	-4[25 µM]
COc1ccc(OC)c2c(=S)c3ccccc3[nH]c12	+[25 µM]
COc1ccccc1C#Cc1ccc([C@H]2[C@@H](C#N)N(C(=O)C3CC3)[C@@H]2CO)cc1	-4
C[C@@H]1CN([C@H](C)CO)C(=O)c2cc(NC(=O)Nc3ccc(C(F)(F)F)cc3)ccc2O[C@@H](C)CCCCO[C@@H]1CN(C)S(=O)(=O)c1ccc(Cl)cc1	6[25 µM]
C[C@@H]1CN([C@H](C)CO)C(=O)c2c(c3ccccc3n2C)-c2ccccc2CO[C@H]1CN(C)S(=O)(=O)c1ccsc1	2
N#Cc1cccc(-c2ccc([C@H]3[C@@H](CO)N[C@@H]3CNC(=O)C3CCCC3)cc2)c1	4
CC(=O)Nc1ccccc1OCC(=O)c1ccc2c(c1)OCO2	-56
O=C(CCS(=O)(=O)c1ccccc1)N(CCCN1CCOCC1)c1nc2ccccc2s1	96*
Cc1ccccc1S(=O)(=O)N1[C@H](C#N)[C@H](c2ccc(C#CC3CCCC3)cc2)[C@@H]1CO	-8
COc1cccc(C=NNC(=O)c2ccncc2)c1O	-38
CCCC(CC)Sc1nc2c([nH]1)c(=S)n(C)c(=O)n2C (configuration not stated)	-45
